Marburg entry inh: blocks Marburg virus binding to or entry into cells; Marburg virus pseudotyped entry inhibition, cell reporter; Potency, µM (titrated, usually from 37.8 µM), for the others: at the top dose activity change, negative = inhibition, hits mostly inhibitors; actives 1.8% (n = 300,000); AID 540276; calls by dose curve; tested in HEK293 cells
VACV Venus inh: inhibitors of vaccinia virus (Venus reporter); actives 0.46% (n = 330,000); Potency, µM (doses to about 36.5 µM), for inactives: at the highest dose activity change, negative = inhibition, hits mostly inhibitors; AID 720580; Vaccinia virus Venus reporter expression, fluorescence; calls by dose curve; tested in A549 cells; note: nearly all actives have a fitted effect of over 30% in size
Lassa entry inh: blocks Lassa virus binding to or entry into cells | Lassa virus pseudotype entry inhibition, cell reporter | Potency, µM (highest dose often 37.9 µM), without a hit: at the top dose activity change, negative = inhibition, hits mostly inhibitors | actives 1.2% (n = 300,000) | AID 540256; calls by dose curve; tested in HEK293 cells; note: nearly all actives have a fitted effect of over 50% in size
HCV inh: blocks hepatitis C virus; Huh7.5.1 HCVcc-Cre infection, luciferase reporter, 44 h; Potency, µM (series often up to 41.8 µM), for the others: at the highest dose activity change, negative = inhibition, most hits filed as inhibitors; actives 3.4% (n = 340,000); AID 651820; active = well fitted inhibition curve with a large enough effect; inconclusive = small, poorly fitted or top-dose-only effect, or another doubt; inactive = no such curve, though single readings can be large or run the other way
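Whole-lifecycle infectious HCVcc-Cre system; cells 1,000/well, compound then virus (~0.5 moi) added 4 h after plating, 44 h culture. Luciferase read 15 sec following 15 min substrate incubation, room temp.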
FMDV inh: blocks foot and mouth disease virus; actives 1.2% (n = 410,000); FMDV antiviral cell-based qHTS; AID 1159524; Potency, µM (titrated, usually from 57.9 µM), inactives show at the top dose activity change, negative = inhibition, hits mostly inhibitors; calls by dose curve; tested in HEK293T cells; note: read-out not given here; nearly all actives have a fitted effect of over 45% in size
VACV mCherry inh: inhibitors of vaccinia virus infection (mCherry reporter signal) | Vaccinia virus mCherry reporter infection, fluorescence | Potency, µM (doses to about 36.5 µM), for inactives: top-dose activity change, negative = inhibition, usual class: inhibitors | actives 0.63% (n = 310,000); calls by dose curve; tested in A549 cells; note: nearly all actives have a fitted effect of over 35% in size
Starred values were filed as active, the others as inactive; i = inactive; ? = inconclusive; nt = no result shown; ! = a repeat was not active; [ ] = remark or other dose. Sampled rows, rich in hits. Any-hit rate of the full collection: about 5.3%. % is set by controls: 0 for no effect and ±100 for the full control effect; potency is the fitted concentration of half-maximal effect.

SMILES	Marburg entry inh	VACV Venus inh	Lassa entry inh	HCV inh	FMDV inh	VACV mCherry inh
COc1ccc(C)cc1NC(=O)CSc1ncc2c(n1)-c1ccc(Cl)cc1N(Cc1ccccc1)S2(=O)=O	nt	-11.9%	8.2%[46.1 µM]	nt	-12.9%	-16.9%
Clc1ccc(-c2csc3ncnc(Sc4nnnn4-c4ccccc4)c23)cc1	nt	?	nt	nt	nt	10µM*
COCCNC(=O)c1cccc(-n2c(C)nc3cccnc32)c1	nt	-9.1%	10.3%[46.1 µM]	nt	9.7%	-12.2%
CCCN(CCC)CCCNC(=O)c1cc2c(=O)n(CC)c3ccccc3c2s1	10µM*	-13.6%	?	7.94µM*	13.6%	-14.5%
Cc1ccc(C2(C)NC(=O)N(CC(=O)NCc3cccc(Cl)c3)C2=O)cc1 (centres undefined)	nt	nt	nt	1.7%	-19.2%	nt
O=S(=O)(c1ccc(Cl)c(NC(=S)N/N=C/c2c(F)cccc2F)c1)N1CCOCC1	?	-12.1%	-6.0%[46.1 µM]	5.5%	?	-10.9%
CCOC(=O)c1cnc2ccccc2c1Nc1ccc(N2CCOCC2)cc1	-2.9%[46.1 µM]	-13.3%	-6.3%[46.1 µM]	nt	-14.3%	-10.1%
CCN(CC)CCNC(=O)c1cc2c(=O)n(C)c3ccccc3c2s1	?	-17.9%	1.8%[46.1 µM]	?	2.6%	-23.3%
Cc1noc(C)c1COC(=O)c1ccc2c(c1)OCCO2	3.0%	-17.1%	12.7%	-0.6%	-6.3%	-28.9%
CCN1CCN(C(=O)c2ccc3c(c2)N(Cc2c(F)cccc2Cl)C(=O)c2ccccc2S3)CC1	?	-3.6%[7.34 µM]	-23.0%[46.1 µM]	nt	-15.2%	-6.2%[7.34 µM]
O=C(CNc1cc(S(=O)(=O)N2CCCC2)ccc1OCC(F)(F)F)Nc1ccc(SC(F)F)cc1	8.2µM*	?	18.4µM*	?	-23.8%	?
O=C1CSC(c2ccccc2Cl)c2cc(Cl)ccc2N1 (centres undefined)	nt	-3.3%[60.7 µM]	nt	nt	8.4%[97.4 µM]	-15.8%[60.7 µM]
COC(=O)c1[nH]c2ccccc2c1NC(=O)c1ccccc1F	nt	nt	nt	12.6µM*	-6.0%	nt
COc1cccc(CNC(=O)Cc2csc(NC(=O)Nc3ccccc3OC)n2)c1	-20.2%	-13.1%	?	5.62µM*	-4.9%	-0.2%
C[C@@H]1CN([C@@H](C)CO)C(=O)c2cc(Br)cnc2O[C@H]1CN(C)C(=O)NC1CCCC1	nt	-7.9%	nt	nt	-26.6%	-10.6%
COc1ccc(C)cc1S(=O)(=O)N1CCCC(C(=O)N2CCOCC2)C1 (centres undefined)	12.0%[46.1 µM]	-4.4%	21.2%[46.1 µM]	11.9%	0.3%	-13.9%
COc1ccc2c(CNCc3cccs3)c(C(=O)O)n(Cc3ccccc3C)c2c1	nt	-15.5%	4.6%[46.1 µM]	nt	3.2%	i
CCCS(=O)(=O)NCc1c(C)ncc2c1CCN(C(=O)/C=C/c1cccc(Cl)c1)C2	nt	15.4%	nt	nt	-10.9%	-6.9%
Cc1ccc(/C=C2/Sc3ccc(C(=O)NCCN4CCOCC4)cc3NC2=O)cc1	nt	nt	nt	-0.4%	-4.0%	nt
Cc1ccc(OCCCCN2CCCCC2)c(C)c1	nt	nt	nt	15.7%	-8.3%	nt
COc1ccccc1N(CC(=O)N/N=C/c1c(O)ccc2ccccc12)S(C)(=O)=O	?	?	9.2µM*	?	-29.6%	11.2µM*
CC(CC(=O)Nc1ccc(Cl)c(S(=O)(=O)N2CCOCC2)c1)c1ccccc1 (centres undefined)	?	?	-43.8%	2.51µM*	?	-13.7%
N#Cc1ccc(CN2CC3(CCN(C(=O)c4cccc(F)c4)CC3)C2)cc1	nt	nt	nt	nt	-10.0%	nt
Cc1nc(N2CCCCC2)c2c(-c3cccs3)csc2n1	27.4%	-9.4%	-5.4%	5.8%	?	-17.1%
CCn1c(SCC(=O)Nc2nc3ccc(OC)cc3s2)nc2c1c(=O)n(C)c(=O)n2C	?	nt	-41.5%	3.98µM*	?	nt
SMILES	Marburg entry inh	VACV Venus inh	Lassa entry inh	HCV inh	FMDV inh	VACV mCherry inh
C=CC[C@H](CC(=O)N(CCO)Cc1ccccc1)C(=O)NC[C@@H](OC(=O)[C@@H](CC=C)Cc1ccc(F)cc1)c1ccccc1	nt	?	nt	7.94µM*	?	-5.4%
O=c1c2ccccc2nc(/C=C/c2ccc(O)cc2)n1CCc1ccccc1	?	-18.1%	9.2µM*	12.6µM*	35.5µM*	?
CCN1C(=O)c2ccccc2S(=O)c2ccc(C(=O)N3CCN(c4cccc(Cl)c4)CC3)cc21 (centres undefined)	-23.0%[46.1 µM]	-18.5%	-21.3%[46.1 µM]	nt	-12.4%	-13.9%
CCOCCc1nn2c(=O)cc(COC(=O)c3ccccc3Br)nc2s1	nt	-11.4%	22.6%[46.1 µM]	nt	11.6%	-9.6%
OCCCNCc1cc2ccc(F)cc2nc1N1CCN(c2cccc(Cl)c2)CC1	nt	-16.2%	nt	nt	0.3%	?
COC(=O)C1=C(C)NC(=O)NC1c1ccc([N+](=O)[O-])o1 (centres undefined)	-15.9%	-8.7%	7.3%	15.5%	-23.6%	i
Cc1cccc(Nc2nc(N)c([N+](=O)[O-])c(N3CCCC(C)C3)n2)c1 (centres undefined)	?	10µM*	?	?	22.4µM*	12.6µM*
COc1ccc(NC(=O)c2ccc(Cl)c(S(=O)(=O)N3CCc4ccccc4C3)c2)cn1	?	nt	?	11.2µM*	20µM*	nt
Cc1ccc(N(C)S(=O)(=O)c2cccc(C(=O)OCC(=O)N(C)Cc3ccccc3)c2)cc1	nt	-16.3%	nt	nt	28.2µM*	i
Cc1sc2ncnc(N3CCN(S(=O)(=O)c4ccc(Br)cc4)CC3)c2c1C	3.5%	-13.9%	-15.0%	nt	?	i
O=C1Nc2cc(Cl)ccc2Oc2cc(Oc3ccccc3)ccc21	nt	-22.3%	?	nt	-10.7%	-28.9%
Clc1ccc(-n2nnnc2Sc2ncnc3sccc23)cc1	?	-27.4%	?	?	39.8µM*	nt
COc1ccc(NS(=O)(=O)c2ccc3[nH]c4c(c3c2)CCCCC4)cc1	nt	-26.3%	-2.8%[46.1 µM]	nt	-1.4%	-4.0%
Cc1cc(C)n(Cc2ccc(NC(=O)c3ccc(COc4ccccc4Br)cc3)cc2)n1	?	nt	?	3.98µM*	12.6µM*	nt
COc1ccccc1NCC(=O)N/N=C/c1c(O)ccc2ccccc12	nt	nt	nt	2.82µM*	-6.2%	nt
CCCCCCn1c(/C=C/c2ccccc2)nc2ccccc21	nt	-14.7%	?	nt	-9.3%	-8.9%
COC(=O)c1cc(OC)nc2ccc(Br)cc12	nt	nt	nt	11.2µM*	-15.7%	nt
Cc1cc(F)ccc1N1CCC(N2CCN(C(C)C)C(CCO)C2)CC1 (centres undefined)	?	-8.9%	-24.4%	?	-7.3%	-4.8%
COc1cc2cc(-c3ccc(OC)c(OC)c3C)nc(N)c2cc1OC	?	-29.0%	?	17.8µM*	-9.7%	?
O=C(N/N=C1\C[C@@H](O)[C@@H](O)[C@@H]2[C@@H]3C(=O)N(c4cccc(Oc5ccccc5)c4)C(=O)[C@@H]3CC[C@H]12)OCc1ccccc1	4.0%[14.2 µM]	nt	nt	nt	nt	nt
CC(=O)c1c(C)[nH]c(C(=O)OCc2ccccc2F)c1C	?	-9.4%	?	17.8µM*	15.2%	-14.6%
COc1ccccc1-c1cc(C(F)(F)F)nc(S(=O)(=O)CCCC(=O)NC(C)C)n1	?	-9.7%	?	?	8.91µM*	-8.2%
COc1ccc(C(CNC(=O)c2oc3ccc(F)cc3c2C)N2CCCCC2)cc1 (centres undefined)	nt	nt	nt	11.2µM*	?	nt
O=C(c1ccccc1)C(CN1CCCC1)c1ccccc1 (centres undefined)	7.08µM*	15.8µM*	7.94µM*	?	3.55µM*	?
CC(C)(C)OC(=O)N1CCC(c2c(C(=O)NCCN3CCC(Cc4ccccc4)CC3)cnn2-c2ccccc2)CC1	nt	11.2µM*	?	nt	?	?
